# Experimental data reported in PMC7862700, “An all-to-all approach to the identification of sequence-specific readers for epigenetic DNA modifications on cytosine”.
# Tests used:
# Assay in all cases: DAPPL (digital affinity profiling via proximity ligation, sequencing); 10 mM Tris-HCl pH 7.5, 50 mM NaCl, 1 mM DTT, 4% glycerol, room temperature, 30 min; GST-TFs on glutathione beads, 16-mer random dsDNA library, 0.1% formaldehyde crosslink after washing; high values mean tight binding
# Details in all cases: protein: recombinant; tags: N-terminal GST; dsDNA, one strand shown
# FLI1 = target: T1, FLI1 (Homo sapiens, UniProt Q01543 1-452)
# T1 sequence: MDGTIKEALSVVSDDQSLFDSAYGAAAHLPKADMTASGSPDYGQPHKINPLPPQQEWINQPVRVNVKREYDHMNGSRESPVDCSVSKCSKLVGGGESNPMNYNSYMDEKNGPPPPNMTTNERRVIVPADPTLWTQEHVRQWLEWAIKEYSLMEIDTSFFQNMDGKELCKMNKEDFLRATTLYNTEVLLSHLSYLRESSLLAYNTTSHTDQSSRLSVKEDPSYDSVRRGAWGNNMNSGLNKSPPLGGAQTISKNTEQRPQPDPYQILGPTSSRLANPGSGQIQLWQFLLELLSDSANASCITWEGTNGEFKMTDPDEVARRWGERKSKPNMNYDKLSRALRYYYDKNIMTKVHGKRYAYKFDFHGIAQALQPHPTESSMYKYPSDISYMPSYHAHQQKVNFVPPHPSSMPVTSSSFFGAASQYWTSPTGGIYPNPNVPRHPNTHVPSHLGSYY
# Procedure, shortened: (§1)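 Yeast served to express human transcription factors as GST fusions, which were then captured on glutathione beads and labelled with DNA barcodes. Pooled with a tag-only sample, they were incubated with 200 nmole of a 16-mer random double-stranded DNA library for 30 min at room temperature in Tris/NaCl/DTT/glycerol buffer, washed, crosslinked with 0.1% formaldehyde, ligated by proximity, amplified by PCR and sequenced. Dividing each hexamer's read frequency for a factor by its frequency for the tag-only sample gives the binding signal.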
# ELK1 = target: T2, ELK1 (Homo sapiens, UniProt P19419 1-428)
# T2 sequence: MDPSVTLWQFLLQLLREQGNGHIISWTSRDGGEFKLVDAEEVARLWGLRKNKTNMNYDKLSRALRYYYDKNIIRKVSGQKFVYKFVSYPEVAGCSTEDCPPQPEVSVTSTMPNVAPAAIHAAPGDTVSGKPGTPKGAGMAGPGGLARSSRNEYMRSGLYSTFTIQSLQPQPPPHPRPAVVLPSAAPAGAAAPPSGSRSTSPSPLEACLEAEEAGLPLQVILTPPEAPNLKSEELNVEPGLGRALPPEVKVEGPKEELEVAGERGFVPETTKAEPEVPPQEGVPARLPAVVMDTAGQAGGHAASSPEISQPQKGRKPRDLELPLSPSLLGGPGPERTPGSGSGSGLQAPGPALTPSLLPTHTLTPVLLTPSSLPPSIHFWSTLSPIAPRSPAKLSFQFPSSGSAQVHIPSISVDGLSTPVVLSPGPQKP
# Procedure, shortened: as §1
# GABPA = target: T3, GABPA (Homo sapiens, UniProt Q06546 1-454)
# T3 sequence: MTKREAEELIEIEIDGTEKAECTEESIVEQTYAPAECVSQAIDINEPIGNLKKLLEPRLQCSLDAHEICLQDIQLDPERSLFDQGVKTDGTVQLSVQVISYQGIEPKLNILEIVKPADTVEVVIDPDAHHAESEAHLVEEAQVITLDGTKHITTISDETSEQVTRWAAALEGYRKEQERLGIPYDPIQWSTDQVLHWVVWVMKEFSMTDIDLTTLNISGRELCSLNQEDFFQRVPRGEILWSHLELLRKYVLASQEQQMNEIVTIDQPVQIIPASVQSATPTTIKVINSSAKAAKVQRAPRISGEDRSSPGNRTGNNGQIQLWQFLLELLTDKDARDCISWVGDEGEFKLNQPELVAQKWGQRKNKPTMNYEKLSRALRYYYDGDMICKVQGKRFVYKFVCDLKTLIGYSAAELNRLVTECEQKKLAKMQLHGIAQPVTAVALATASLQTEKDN
# Procedure, shortened: as §1
# ERG = target: T4, ERG (Homo sapiens, UniProt P11308 1-479)
# T4 sequence: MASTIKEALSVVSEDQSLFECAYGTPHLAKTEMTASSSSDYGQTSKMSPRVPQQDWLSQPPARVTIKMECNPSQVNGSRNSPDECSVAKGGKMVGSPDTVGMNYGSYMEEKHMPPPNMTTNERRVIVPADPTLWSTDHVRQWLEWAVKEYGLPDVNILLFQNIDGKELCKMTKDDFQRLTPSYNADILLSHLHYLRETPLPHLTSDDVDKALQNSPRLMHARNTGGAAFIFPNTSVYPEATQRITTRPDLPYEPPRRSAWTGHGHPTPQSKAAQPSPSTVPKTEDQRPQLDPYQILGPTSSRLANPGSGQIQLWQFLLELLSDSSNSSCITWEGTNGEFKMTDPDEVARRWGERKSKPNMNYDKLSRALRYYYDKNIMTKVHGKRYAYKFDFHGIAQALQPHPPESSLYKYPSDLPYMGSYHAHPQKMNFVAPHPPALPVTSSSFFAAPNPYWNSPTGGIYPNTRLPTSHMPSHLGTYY
# Procedure, shortened: as §1
# ELF1 = ELF1 (Homo sapiens, UniProt P32519 1-619)
# Procedure, shortened: as §1
# EHF = target: T5, EHF (Homo sapiens, UniProt Q9NZC4 1-300)
# T5 sequence: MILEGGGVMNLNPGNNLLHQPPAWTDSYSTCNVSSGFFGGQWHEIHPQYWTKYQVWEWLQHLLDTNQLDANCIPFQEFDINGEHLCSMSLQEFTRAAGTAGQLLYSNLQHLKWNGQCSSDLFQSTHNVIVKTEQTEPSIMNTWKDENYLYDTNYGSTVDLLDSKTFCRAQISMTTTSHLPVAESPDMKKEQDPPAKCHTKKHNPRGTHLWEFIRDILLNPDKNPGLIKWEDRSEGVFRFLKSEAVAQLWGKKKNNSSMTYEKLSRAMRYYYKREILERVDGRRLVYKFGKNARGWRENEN
# Procedure, shortened: as §1
# SPIB = SPIB (Homo sapiens, UniProt Q01892 1-262)
# Procedure, shortened: as §1
# ELK3 = target: T6, ELK3 (Homo sapiens, UniProt P41970 1-407)
# T6 sequence: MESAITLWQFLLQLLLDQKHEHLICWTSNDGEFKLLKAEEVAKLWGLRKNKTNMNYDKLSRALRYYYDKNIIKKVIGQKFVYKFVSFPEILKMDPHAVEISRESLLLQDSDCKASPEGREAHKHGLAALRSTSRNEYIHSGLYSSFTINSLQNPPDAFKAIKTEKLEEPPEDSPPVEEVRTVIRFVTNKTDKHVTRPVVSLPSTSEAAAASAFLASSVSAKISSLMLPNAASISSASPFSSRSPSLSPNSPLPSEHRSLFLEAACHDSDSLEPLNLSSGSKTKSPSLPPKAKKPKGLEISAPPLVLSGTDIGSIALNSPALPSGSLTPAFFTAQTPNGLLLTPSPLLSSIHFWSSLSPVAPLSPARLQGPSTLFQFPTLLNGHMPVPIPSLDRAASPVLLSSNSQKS
# Procedure, shortened: as §1
# SPIC = target: T7, SPIC (Homo sapiens, UniProt Q8N5J4 1-248)
# T7 sequence: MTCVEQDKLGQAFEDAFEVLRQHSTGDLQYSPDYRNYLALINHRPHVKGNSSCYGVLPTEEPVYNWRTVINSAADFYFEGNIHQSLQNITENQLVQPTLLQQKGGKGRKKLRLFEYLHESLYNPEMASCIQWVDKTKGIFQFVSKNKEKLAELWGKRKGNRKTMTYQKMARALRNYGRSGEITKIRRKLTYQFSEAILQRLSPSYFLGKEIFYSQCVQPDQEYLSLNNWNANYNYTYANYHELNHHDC
# Procedure, shortened: as §1
# ELF4 = ELF4 (Homo sapiens, UniProt Q99607 1-663)
# Procedure, shortened: as §1
# Chain of ELF1 (P32519 whole entry): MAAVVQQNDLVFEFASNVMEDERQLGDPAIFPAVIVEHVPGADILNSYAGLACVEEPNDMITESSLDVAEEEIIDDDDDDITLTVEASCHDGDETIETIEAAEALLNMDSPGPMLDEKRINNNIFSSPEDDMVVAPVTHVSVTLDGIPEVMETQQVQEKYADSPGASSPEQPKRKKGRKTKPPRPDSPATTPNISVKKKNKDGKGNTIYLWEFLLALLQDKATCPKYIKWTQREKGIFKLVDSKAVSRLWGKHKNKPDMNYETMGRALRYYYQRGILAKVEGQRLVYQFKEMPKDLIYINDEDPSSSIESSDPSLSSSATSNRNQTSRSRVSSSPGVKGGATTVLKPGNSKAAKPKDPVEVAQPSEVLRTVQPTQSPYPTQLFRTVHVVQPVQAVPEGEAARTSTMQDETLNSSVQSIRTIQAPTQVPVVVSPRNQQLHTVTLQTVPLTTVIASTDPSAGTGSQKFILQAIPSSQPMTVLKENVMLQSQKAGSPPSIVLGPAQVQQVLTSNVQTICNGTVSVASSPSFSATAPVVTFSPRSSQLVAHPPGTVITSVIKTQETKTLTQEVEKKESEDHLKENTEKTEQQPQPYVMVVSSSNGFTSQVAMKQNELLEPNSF
# Chain of ELF4 (Q99607 whole entry): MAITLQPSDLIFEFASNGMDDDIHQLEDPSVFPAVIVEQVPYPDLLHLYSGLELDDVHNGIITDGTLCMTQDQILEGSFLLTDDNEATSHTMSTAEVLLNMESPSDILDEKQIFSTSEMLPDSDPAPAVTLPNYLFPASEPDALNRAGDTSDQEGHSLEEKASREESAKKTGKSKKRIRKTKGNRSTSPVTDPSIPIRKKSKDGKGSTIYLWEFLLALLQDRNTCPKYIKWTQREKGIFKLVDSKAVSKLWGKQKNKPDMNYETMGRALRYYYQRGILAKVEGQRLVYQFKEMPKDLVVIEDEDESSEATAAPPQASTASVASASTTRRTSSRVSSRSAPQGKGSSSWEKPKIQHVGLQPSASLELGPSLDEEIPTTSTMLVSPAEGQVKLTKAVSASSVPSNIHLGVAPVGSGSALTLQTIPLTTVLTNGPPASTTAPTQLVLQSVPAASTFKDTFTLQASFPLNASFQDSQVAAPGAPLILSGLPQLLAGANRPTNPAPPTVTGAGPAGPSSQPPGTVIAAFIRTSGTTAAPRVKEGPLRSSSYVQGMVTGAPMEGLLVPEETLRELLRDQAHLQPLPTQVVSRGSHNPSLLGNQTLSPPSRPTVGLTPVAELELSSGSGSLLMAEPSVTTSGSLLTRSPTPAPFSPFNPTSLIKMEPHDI
# Chain of SPIB (Q01892 whole entry): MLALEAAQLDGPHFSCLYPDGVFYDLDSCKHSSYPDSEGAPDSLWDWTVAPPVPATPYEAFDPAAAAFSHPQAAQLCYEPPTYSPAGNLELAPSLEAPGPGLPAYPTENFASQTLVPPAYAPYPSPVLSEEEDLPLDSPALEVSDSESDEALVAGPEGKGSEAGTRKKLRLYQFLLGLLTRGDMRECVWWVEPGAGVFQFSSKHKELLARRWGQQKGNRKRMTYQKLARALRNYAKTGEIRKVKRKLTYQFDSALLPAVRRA
sequence,measurement,setting,value
TACAGC,binding signal,FLI1,"1.06 fold enrichment (6-mer frequency, TF over GST control)"
same,binding signal,ELK1,"1.01 fold enrichment (6-mer frequency, TF over GST control)"
same,binding signal,GABPA,"1.07 fold enrichment (6-mer frequency, TF over GST control)"
same,binding signal,ERG,"1.06 fold enrichment (6-mer frequency, TF over GST control)"
same,binding signal,ELF1,"1.13 fold enrichment (6-mer frequency, TF over GST control)"
same,binding signal,EHF,"1.06 fold enrichment (6-mer frequency, TF over GST control)"
same,binding signal,SPIB,"1.04 fold enrichment (6-mer frequency, TF over GST control)"
same,binding signal,ELK3,"1.06 fold enrichment (6-mer frequency, TF over GST control)"
same,binding signal,SPIC,"1.02 fold enrichment (6-mer frequency, TF over GST control)"
same,binding signal,ELF4,"1.13 fold enrichment (6-mer frequency, TF over GST control)"
